# The full ranking holds about 2,900 compounds; the median of “NF-kB SEAP reporter activity, fold change vs agonist alone” is about 0.99, and the highest 2% start at about 2.6. What follows is part of a selection rich in the highest values, with near analogues and random picks from the rest.
# Legend:
# RAW-Dual [1] = assay: NF-kB SEAP reporter activity, fold change vs agonist alone; higher = enhanced NF-kB activity; conditions: library stock concentration (final ~1000-fold dilution): 10 mM
# Method in brief: (§1)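 Reporter activity is given as fold change relative to agonist-alone wells. To measure it, 50 nL of library stock was pin-tooled onto RAW-Dual macrophages (50,000 cells/well, DMEM, 384-well plates), a PRR agonist followed 1 h later, and cells stayed at 37 °C, 5% CO2. Twenty hours on, supernatant was assayed for IRF (QuantiLuc luminescence) and NF-κB (QuantiBlue, 620 nm absorbance), and wells under 70% of agonist-control IncuCyte confluency in both mask sets were marked cytotoxic.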
# RAW-Dual [2] = assay: NF-kB SEAP reporter activity, fold change vs agonist alone; cytotoxicity flag (confluency mask): not cytotoxic; higher = enhanced NF-kB activity
# Method in brief: as §1
# RAW-Dual [3] = assay: NF-kB SEAP reporter activity, fold change vs agonist alone; cytotoxicity flag (confluency mask): cytotoxic (confluency <70% of control); higher = enhanced NF-kB activity
# Method in brief: as §1
# [4] = cytotoxicity flag (confluency mask): not cytotoxic, agonist: Imiquimod (TLR7) […]
# [5] = cytotoxicity flag (confluency mask): not cytotoxic, agonist: MPLA (TLR4) […]
# [6] = agonist: ODN 1826 (TLR9) 0.5 ug/mL
# [7] = agonist: Pam2CSK4 (TLR2/6) 0.1 ug/mL
# [8] = agonist: Pam3CSK4 (TLR2/1) 0.1 ug/mL
# [9] = cytotoxicity flag (confluency mask): cytotoxic (confluency <70% of control), agonist: Imiquimod (TLR7) […]
# [10] = cytotoxicity flag (confluency mask): cytotoxic (confluency <70% of control), agonist: MPLA (TLR4) […]
structure (smiles),measurement,setting,value
CCOC(=O)Nc1ccc(NCc2ccc(F)cc2)nc1N.O=C(O)/C=C/C(=O)O,NF-kB SEAP reporter activity,RAW-Dual [1]; [4],0.871
same,NF-kB SEAP reporter activity,RAW-Dual [1]; [5],1.23
CCOC(=O)Nc1ccc(NCc2ccc(F)cc2)nc1N.O=C(O)/C=C/C(=O)O (library stock concentration (final ~1000-fold dilution): 10 mM),NF-kB SEAP reporter activity,RAW-Dual [2]; agonist: LPS (TLR4) 0.1 ug/mL,1.03
same,NF-kB SEAP reporter activity,RAW-Dual [2]; [6],1.1
same,NF-kB SEAP reporter activity,RAW-Dual [2]; [7],0.993
same,NF-kB SEAP reporter activity,RAW-Dual [2]; [8],1.01
CC(C)CN(CC(O)C(Cc1ccccc1)NC(=O)OC1COC2OCCC12)S(=O)(=O)c1ccc(N)cc1.CCO (stereo not given),NF-kB SEAP reporter activity,RAW-Dual [1]; [4],1.42
same,NF-kB SEAP reporter activity,RAW-Dual [1]; [5],1.49
CC(C)CN(CC(O)C(Cc1ccccc1)NC(=O)OC1COC2OCCC12)S(=O)(=O)c1ccc(N)cc1.CCO (stereo not given) (library stock concentration (final ~1000-fold dilution): 10 mM),NF-kB SEAP reporter activity,RAW-Dual [2]; agonist: LPS (TLR4) 0.1 ug/mL,1.78
same,NF-kB SEAP reporter activity,RAW-Dual [2]; [6],1.57
same,NF-kB SEAP reporter activity,RAW-Dual [2]; [7],1.42
same,NF-kB SEAP reporter activity,RAW-Dual [2]; [8],1.43
COc1ccc(Cn2c3ncnc4c(ncn4Cc4ccc(OC)cc4)c-3nc2=O)cc1 (library stock concentration (final ~1000-fold dilution): 10 mM),NF-kB SEAP reporter activity,RAW-Dual [2]; agonist: LPS (TLR4) 0.1 ug/mL,1.73
same,NF-kB SEAP reporter activity,RAW-Dual [2]; [6],1.45
same,NF-kB SEAP reporter activity,RAW-Dual [2]; [7],0.409
same,NF-kB SEAP reporter activity,RAW-Dual [2]; [8],0.8
COc1ccc(Cn2c3ncnc4c(ncn4Cc4ccc(OC)cc4)c-3nc2=O)cc1,NF-kB SEAP reporter activity,RAW-Dual [1]; [4],1.43
same,NF-kB SEAP reporter activity,RAW-Dual [1]; [5],2.08
CC(=O)c1ccc2c(c1)c1cc(C(C)=O)ccc1n2CCNC(C)C (library stock concentration (final ~1000-fold dilution): 10 mM),NF-kB SEAP reporter activity,RAW-Dual [3]; agonist: LPS (TLR4) 0.1 ug/mL,0.301
same,NF-kB SEAP reporter activity,RAW-Dual [3]; [6],0.193
same,NF-kB SEAP reporter activity,RAW-Dual [3]; [7],0.0764
same,NF-kB SEAP reporter activity,RAW-Dual [3]; [8],0.183
CC(=O)c1ccc2c(c1)c1cc(C(C)=O)ccc1n2CCNC(C)C,NF-kB SEAP reporter activity,RAW-Dual [1]; [9],0.147
same,NF-kB SEAP reporter activity,RAW-Dual [1]; [10],0.242
COc1ccccc1-c1cc(Nc2cccc(CS(N)(=O)=O)c2)ncn1 (library stock concentration (final ~1000-fold dilution): 10 mM),NF-kB SEAP reporter activity,RAW-Dual [2]; agonist: LPS (TLR4) 0.1 ug/mL,2.67
same,NF-kB SEAP reporter activity,RAW-Dual [2]; [6],2.18
same,NF-kB SEAP reporter activity,RAW-Dual [2]; [7],0.783
same,NF-kB SEAP reporter activity,RAW-Dual [2]; [8],1.55
COc1cc(F)ccc1-c1ncnc(Nc2cccc(CS(C)(=N)=O)c2)n1 (stereo not given),NF-kB SEAP reporter activity,RAW-Dual [1]; [9],1.26
same,NF-kB SEAP reporter activity,RAW-Dual [1]; [10],1.31
COc1ccccc1-c1cc(Nc2cccc(CS(N)(=O)=O)c2)ncn1,NF-kB SEAP reporter activity,RAW-Dual [1]; [4],1.45
same,NF-kB SEAP reporter activity,RAW-Dual [1]; [5],2.59
COc1cc(F)ccc1-c1ncnc(Nc2cccc(CS(C)(=N)=O)c2)n1 (stereo not given) (library stock concentration (final ~1000-fold dilution): 10 mM),NF-kB SEAP reporter activity,RAW-Dual [3]; agonist: LPS (TLR4) 0.1 ug/mL,0.786
same,NF-kB SEAP reporter activity,RAW-Dual [3]; [6],1.4
same,NF-kB SEAP reporter activity,RAW-Dual [3]; [7],0.277
same,NF-kB SEAP reporter activity,RAW-Dual [3]; [8],0.421
NC(=O)c1cccc(-c2cc(Nc3ccc(OC(F)(F)F)cc3)ncn2)c1,NF-kB SEAP reporter activity,RAW-Dual [1]; [4],1.24
same,NF-kB SEAP reporter activity,RAW-Dual [1]; [5],1.11
NC(=O)c1cccc(-c2cc(Nc3ccc(OC(F)(F)F)cc3)ncn2)c1 (library stock concentration (final ~1000-fold dilution): 10 mM),NF-kB SEAP reporter activity,RAW-Dual [2]; agonist: LPS (TLR4) 0.1 ug/mL,1.21
same,NF-kB SEAP reporter activity,RAW-Dual [2]; [6],0.672
same,NF-kB SEAP reporter activity,RAW-Dual [2]; [7],0.944
same,NF-kB SEAP reporter activity,RAW-Dual [2]; [8],0.869
CCOc1cc(=O)[nH]cc1-c1ccc(CC(=O)Nc2cc(C(C)(C)C(F)(F)F)on2)c(F)c1 (library stock concentration (final ~1000-fold dilution): 10 mM),NF-kB SEAP reporter activity,RAW-Dual [2]; agonist: LPS (TLR4) 0.1 ug/mL,0.538
same,NF-kB SEAP reporter activity,RAW-Dual [2]; [6],0.276
same,NF-kB SEAP reporter activity,RAW-Dual [2]; [7],0.163
same,NF-kB SEAP reporter activity,RAW-Dual [2]; [8],0.188
CCOc1cc(=O)[nH]cc1-c1ccc(CC(=O)Nc2cc(C(C)(C)C(F)(F)F)on2)c(F)c1,NF-kB SEAP reporter activity,RAW-Dual [1]; [4],0.281
same,NF-kB SEAP reporter activity,RAW-Dual [1]; [5],0.545
CC(C)=CCCC(C)(OC1OC(CO)C(O)C(O)C1O)C1CCC2(C)C1C(O)CC1C3(C)CCC(OC4OC(CO)C(O)C(O)C4OC4OC(CO)C(O)C(O)C4O)C(C)(C)C3CCC12C (stereo not given),NF-kB SEAP reporter activity,RAW-Dual [1]; [4],1.01
same,NF-kB SEAP reporter activity,RAW-Dual [1]; [5],1.02
CC(C)=CCCC(C)(OC1OC(CO)C(O)C(O)C1O)C1CCC2(C)C1C(O)CC1C3(C)CCC(OC4OC(CO)C(O)C(O)C4OC4OC(CO)C(O)C(O)C4O)C(C)(C)C3CCC12C (stereo not given) (library stock concentration (final ~1000-fold dilution): 10 mM),NF-kB SEAP reporter activity,RAW-Dual [2]; agonist: LPS (TLR4) 0.1 ug/mL,0.838
same,NF-kB SEAP reporter activity,RAW-Dual [2]; [6],1.11
same,NF-kB SEAP reporter activity,RAW-Dual [2]; [7],0.899
same,NF-kB SEAP reporter activity,RAW-Dual [2]; [8],1.02
CCCC(Nc1nc(-c2ccc(NC(=O)NCC)c(OC)c2)ncc1C)c1cccnc1 (stereo not given) (library stock concentration (final ~1000-fold dilution): 10 mM),NF-kB SEAP reporter activity,RAW-Dual [2]; agonist: LPS (TLR4) 0.1 ug/mL,5.93
same,NF-kB SEAP reporter activity,RAW-Dual [2]; [6],3.66
same,NF-kB SEAP reporter activity,RAW-Dual [2]; [7],2.2
same,NF-kB SEAP reporter activity,RAW-Dual [2]; [8],2.92
CCCC(Nc1nc(-c2ccc(NC(=O)NCC)c(OC)c2)ncc1C)c1cccnc1 (stereo not given),NF-kB SEAP reporter activity,RAW-Dual [1]; [4],2.63
same,NF-kB SEAP reporter activity,RAW-Dual [1]; [5],2.57
O=C(/C=C/c1ccc(O)c(O)c1/C=C/c1ccc(O)c(O)c1)OC(Cc1ccc(O)c(O)c1)C(=O)O (stereo not given) (library stock concentration (final ~1000-fold dilution): 10 mM),NF-kB SEAP reporter activity,RAW-Dual [2]; agonist: LPS (TLR4) 0.1 ug/mL,1.09
same,NF-kB SEAP reporter activity,RAW-Dual [2]; [6],0.836
same,NF-kB SEAP reporter activity,RAW-Dual [2]; [7],0.837
same,NF-kB SEAP reporter activity,RAW-Dual [2]; [8],0.289
O=C(/C=C/c1ccc(O)c(O)c1/C=C/c1ccc(O)c(O)c1)OC(Cc1ccc(O)c(O)c1)C(=O)O (stereo not given),NF-kB SEAP reporter activity,RAW-Dual [1]; [4],0.405
same,NF-kB SEAP reporter activity,RAW-Dual [1]; [5],0.891
CCn1c2ccccc2c2cc(CNCc3ccccc3OC)ccc21.Cl,NF-kB SEAP reporter activity,RAW-Dual [1]; [9],1.22
same,NF-kB SEAP reporter activity,RAW-Dual [1]; [10],1.37
CCn1c2ccccc2c2cc(-n3nncc3-c3ccccc3)ccc21,NF-kB SEAP reporter activity,RAW-Dual [1]; [4],1.66
same,NF-kB SEAP reporter activity,RAW-Dual [1]; [5],2.14
CCn1c2ccccc2c2cc(CNCc3ccccc3OC)ccc21.Cl (library stock concentration (final ~1000-fold dilution): 10 mM),NF-kB SEAP reporter activity,RAW-Dual [3]; agonist: LPS (TLR4) 0.1 ug/mL,1.06
same,NF-kB SEAP reporter activity,RAW-Dual [3]; [6],0.394
same,NF-kB SEAP reporter activity,RAW-Dual [3]; [7],0.659
same,NF-kB SEAP reporter activity,RAW-Dual [3]; [8],0.641
CCn1c2ccccc2c2cc(-n3nncc3-c3ccccc3)ccc21 (library stock concentration (final ~1000-fold dilution): 10 mM),NF-kB SEAP reporter activity,RAW-Dual [2]; agonist: LPS (TLR4) 0.1 ug/mL,3.15
same,NF-kB SEAP reporter activity,RAW-Dual [2]; [6],1.82
same,NF-kB SEAP reporter activity,RAW-Dual [2]; [7],1.81
same,NF-kB SEAP reporter activity,RAW-Dual [2]; [8],2.79
CC(=O)N1CCN(c2ccc(NC(=O)Cc3cnc(-c4ccnc(F)c4)c(C)c3)nc2)CC1,NF-kB SEAP reporter activity,RAW-Dual [1]; [4],0.874
same,NF-kB SEAP reporter activity,RAW-Dual [1]; [5],1
CC(=O)N1CCN(c2ccc(NC(=O)Cc3cnc(-c4ccnc(F)c4)c(C)c3)nc2)CC1 (library stock concentration (final ~1000-fold dilution): 10 mM),NF-kB SEAP reporter activity,RAW-Dual [2]; agonist: LPS (TLR4) 0.1 ug/mL,0.956
same,NF-kB SEAP reporter activity,RAW-Dual [2]; [6],0.965
same,NF-kB SEAP reporter activity,RAW-Dual [2]; [7],0.991
same,NF-kB SEAP reporter activity,RAW-Dual [2]; [8],1.03
CC(/C=C/C=C(\C)C(=O)OC1OC(COC2OC(CO)C(O)C(O)C2O)C(O)C(O)C1O)=C\C=C\C=C(C)\C=C\C=C(/C)C(=O)OC1OC(COC2OC(CO)C(O)C(O)C2O)C(O)C(O)C1O (stereo not given),NF-kB SEAP reporter activity,RAW-Dual [1]; [4],0.915
same,NF-kB SEAP reporter activity,RAW-Dual [1]; [5],1.03
CC(/C=C/C=C(\C)C(=O)OC1OC(COC2OC(CO)C(O)C(O)C2O)C(O)C(O)C1O)=C\C=C\C=C(C)\C=C\C=C(/C)C(=O)OC1OC(COC2OC(CO)C(O)C(O)C2O)C(O)C(O)C1O (stereo not given) (library stock concentration (final ~1000-fold dilution): 10 mM),NF-kB SEAP reporter activity,RAW-Dual [2]; agonist: LPS (TLR4) 0.1 ug/mL,1.08
same,NF-kB SEAP reporter activity,RAW-Dual [2]; [6],0.948
same,NF-kB SEAP reporter activity,RAW-Dual [2]; [7],1.16
same,NF-kB SEAP reporter activity,RAW-Dual [2]; [8],1.19

# Source: the supplement of paper PMC10037445
